# Source: PubChem BioAssay (NCI)
# About 83,000 compounds went through this panel and 20% of them were active in at least one assay; those are over-represented in the sample as a whole.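 Plates (96-well) were seeded with cells, treated with compound at one concentration, and incubated for 48 hours before percent growth was determined.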 Values without a mark were called inactive. Calls of active or inactive are those of the source. Rule for the calls: active = growth percent below 10; inactive = the rest.
# Tests used:
# Test in all cases: NCI-60 one-dose screen, 48 h (100 = growth as untreated, 0 = no growth, -100 = all killed)
# Details in all cases: 10 µM unless noted
# [1] = tested on: NCI-H23 lung
# [2] = tested on: NCI-H226 lung
# [3] = tested on: NCI-H322M lung
# [4] = tested on: HOP-62 NSCLC
# [5] = tested on: NCI-H460 lung
# [6] = tested on: HOP-92 NSCLC
# [7] = tested on: NCI-H522 lung
# [8] = tested on: A549/ATCC NSCLC
# [9] = tested on: 786-0 renal
# [10] = tested on: COLO 205 colon
SMILES,growth [1],growth [2],growth [3],growth [4],growth [5],growth [6],growth [7],growth [8],growth [9],growth [10]
O=CCCCOCc1ccccc1,96.4%,96.5%,110%,93.2%,107%,90.6%,88.5%,95.3%,98.4%,109%
Ic1ccc(Nc2nc3nonc3nc2Nc2ccc(I)cc2)cc1,1.49% (active),0.546% (active),10.9%,-18.3% (active),3.11% (active),-16.4% (active),-20.2% (active),4.13% (active),8.27% (active),-62.7% (active)
CCN(CCNc1ccc(C)c2sc3cc(Cl)ccc3c(=O)c12)CC(C)(C)O,82.3%,87.6%,74%,45.3%,44.4%,48.3%,76.7%,50.9%,47.6%,21.4%
CN1CCN(c2ccc(NC3=CC(=O)c4ncncc4C3=O)cc2)CC1,-43.5% (active),-47.7% (active),10.8%,-87.5% (active),-24.4% (active),-61.7% (active),-56.7% (active),-7.95% (active),-50.5% (active),-69.8% (active)
CCOC(=O)c1cn2ncnc(Oc3ccc(NC(=O)NC4CC4)c(Cl)c3)c2c1C,84.6%,71.4%,101%,90.9%,102%,109%,75.9%,99.2%,93.5%,108%
CN1CC(c2ccc(Br)cc2)C(C(=O)c2ccc(Br)cc2)C12C(=O)Nc1ccccc12 (stereo not given),67.7%,73.5%,89.9%,69%,73.3%,70.2%,58.2%,59.2%,79.2%,76.6%
CN(C)/C(N)=N/N=C(\c1ccccc1)c1ccccn1,95.7%,97.3%,83.1%,110%,101%,87.2%,95.5%,107%,99.9%,106%
O=c1oc2c(cc1-c1ccccc1)c(=O)[nH]c1ccccc12,95.8%,102%,104%,106%,105%,103%,94.2%,97.7%,85.9%,107%
O=C1/C(=C/c2cccc(Br)c2)COc2ccc(O)cc21,74.8%,101%,97.4%,86.6%,92.2%,46%,18.9%,66.2%,50%,84.5%
OC1(c2ccccc2)c2ccccc2N(c2ccccc2)c2ccc(Cl)cc21 (stereo not given),-49.4% (active),-80.7% (active),-90.3% (active),-91.7% (active),-48.4% (active),-76.8% (active),-86.8% (active),-12.5% (active),-94.6% (active),-85.7% (active)
Cc1ccc(O)c(NC(=O)c2cccc(Nc3ccnc(C(F)(F)F)c3)c2)c1,44.1%,44.8%,86.5%,85.6%,55.4%,77.6%,43.1%,60.3%,50%,128%
O=C(c1c[nH]c2ccccc12)c1n[nH]c(=S)n1-c1ccc([N+](=O)[O-])cc1,91.8%,77.8%,94.7%,87.4%,95.7%,80.3%,84.7%,81%,115%,96.8%
COCCn1cc(-c2nc(-c3cn(CCOC)c4ncccc34)cs2)c2cc(F)ccc21,53.5%,75.4%,46.9%,74.4%,49.7%,56.9%,33.3%,53.7%,76.6%,35.5%
Cc1cc(O)c(=O)cc2c1C[C@H]1CC(C)(C)/C=C/C[C@]3(C)Oc4cc(=O)c(O)cc(C)c4C[C@H]3C[C@H](O)[C@@]1(C)O2,-16.7% (active),11.9%,24.3%,0.636% (active),-6.53% (active),2.97% (active),-24.9% (active),-7.87% (active),-1.45% (active),-14.7% (active)
Nc1ncccc1O,78%,94.1%,98.8%,99.5%,49.3%,105%,61.4%,77.9%,111%,92.6%
CCCCCc1ccc(S(=O)(=O)Nc2cc(-c3csc(NC(C)=O)n3)ccc2N2CCN(C)CC2)cc1,65.5%,94.1%,73.2%,83.3%,-11.4% (active),36%,67.3%,55.8%,56.7%,-38.9% (active)
O=[N+]([O-])c1ccccc1Sc1ccccc1[N+](=O)[O-],93.7%,98.5%,91.4%,92.8%,103%,78.6%,87.8%,87.2%,93.4%,110%
N#Cc1c(-c2ccccc2)nc2c(c(-c3ccc(Cl)cc3)nn2-c2ccccc2)c1-c1ccc([N+](=O)[O-])cc1,96%,94.7%,97%,94.7%,103%,103%,91.7%,100%,110%,110%
COc1ccc2c(c1)c(-c1nc(-c3ccc4ccccc4c3)cs1)cn2C,87.1%,85.3%,85.1%,90.4%,98.4%,93%,79.2%,82.6%,75.4%,84%
Cc1ccc2cnc(N)c(C#Cc3cc(C(=O)Nc4ccc(CN5CCN(C)CC5)c(C(F)(F)F)c4)cnc3C)c2c1,-29.6% (active),7.1% (active),17.8%,-35.9% (active),-83% (active),-32% (active),-10.2% (active),-85.5% (active),-82.8% (active),-41.2% (active)
Clc1ccc(-c2cc(-c3ccccc3)nc(N3CCN(CCCNc4ccnc5cc(Cl)ccc45)CC3)n2)cc1,69%,45.9%,28.2%,82.1%,-12.8% (active),26.6%,9.55% (active),43.6%,-73.2% (active),-54.2% (active)
Nc1c(Cl)cc(/C=C2\C=Cc3ccccc32)cc1Cl,97.4%,98.7%,106%,102%,112%,99.6%,93.1%,92.7%,102%,102%
CC/C(=C(/c1ccc(O)cc1)c1ccc(OCCN2CCCCC2)cc1)c1ccc(OC)cc1,79.2%,103%,90.2%,83.5%,57.4%,70.2%,74.7%,64.4%,57.1%,-28.9% (active)
COc1ccc(C(O)c2cc3c(N)c(C(=O)Nc4cccc5ccccc45)sc3nc2C)cc1 (stereo not given),23.3%,18.6%,39.1%,25.6%,-20.2% (active),51%,0% (active),11.6%,16.2%,-34.3% (active)
c1cc(OCCN2CCCCCC2)ccc1CNc1ccc2nc(CCC3CCCCC3)[nH]c2c1,82.6%,60.8%,81.7%,60.5%,68.3%,23.3%,68.5%,70.8%,54.2%,-48% (active)
CCN(CC)CCOc1ccc2c(-c3ccccc3)c(-c3ccc(OC)cc3)c(=O)oc2c1,70.3%,85.2%,122%,95%,57.4%,63.9%,66.8%,70.6%,65.9%,-38.8% (active)
CCN(CC)C(=O)CC1=C(C)/C(=C/c2[nH]c(-c3ccc[nH]3)cc2OC)N=C1C,34%,20%,37.1%,33.1%,9.17% (active),-14.8% (active),10.1%,4.73% (active),-13.3% (active),15.9%
